Experimental data published in the supplement of paper PMC3334620.
The full ranking holds about 33,000 sequences; the median of “E-score (-0.5 to 0.5)” is about -0.021, and the highest 2% start at about 0.32. What follows is part of a selection rich in the highest values, with near analogues and random picks from the rest.

The sequences below were run against T1, Zap1 (UniProt P47043) (assay: PBM E-score (8-mer binding enrichment) (E-score (-0.5 to 0.5)); higher = stronger / more preferred TF binding). Details: protein concentration: 200 nM; construct: GST-full length.
T1 sequence: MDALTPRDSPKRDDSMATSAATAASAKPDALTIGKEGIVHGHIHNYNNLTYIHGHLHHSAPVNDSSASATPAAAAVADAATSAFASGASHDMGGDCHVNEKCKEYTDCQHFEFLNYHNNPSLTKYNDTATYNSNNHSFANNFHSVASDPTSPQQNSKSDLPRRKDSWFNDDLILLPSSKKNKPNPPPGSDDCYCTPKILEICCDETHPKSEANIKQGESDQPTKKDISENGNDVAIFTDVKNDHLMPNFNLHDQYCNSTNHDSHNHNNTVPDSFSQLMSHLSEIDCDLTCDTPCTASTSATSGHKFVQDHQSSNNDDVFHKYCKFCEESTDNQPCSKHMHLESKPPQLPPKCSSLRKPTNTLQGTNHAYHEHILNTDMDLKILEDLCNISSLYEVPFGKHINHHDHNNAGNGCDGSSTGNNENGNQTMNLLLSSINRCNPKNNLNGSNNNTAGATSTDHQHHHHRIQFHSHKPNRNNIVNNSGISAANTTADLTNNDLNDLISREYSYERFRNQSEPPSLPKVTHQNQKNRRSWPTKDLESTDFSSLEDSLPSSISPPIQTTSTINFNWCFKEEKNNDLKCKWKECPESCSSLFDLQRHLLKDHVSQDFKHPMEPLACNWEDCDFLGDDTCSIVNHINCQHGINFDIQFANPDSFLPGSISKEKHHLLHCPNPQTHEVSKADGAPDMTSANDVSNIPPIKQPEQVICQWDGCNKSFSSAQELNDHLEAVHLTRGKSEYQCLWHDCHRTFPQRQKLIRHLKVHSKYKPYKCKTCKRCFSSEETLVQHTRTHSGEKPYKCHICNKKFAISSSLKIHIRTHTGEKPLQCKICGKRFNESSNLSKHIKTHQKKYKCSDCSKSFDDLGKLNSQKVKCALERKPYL
Outline: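 Each ungapped eight-base word and its reverse complement, pooled, received an E-score from the Universal PBM Analysis Suite. Underlying scans, normalised with masliner, recorded fluorescent anti-GST bound to GST-tagged yeast transcription factors. These were applied at about 100-200 nM to universal all-10-mer Agilent arrays double-stranded by primer extension.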

Sequence | PBM E-score
TACACAGA | 0.0113
CGGAACTA | 0.141
CGCTGATA | -0.172
GAGCTAGC | -0.179
CGAGGGTA | 0.371
ACCTCGTG | 0.348
AGTAACGG | 0.126
ACCCCCAA | -0.0064
GCCCACCC | 0.335
ACCCGGTA | 0.329
ACGTCGTA | -0.287
CACTGTAA | 0.0817
ACTATGGA | -0.0878
CCTTCACA | 0.0885
GCGGGTAA | 0.106
AGAAACTA | -0.0549
ACACTTTC | -0.104
GGGAAACC | 0.324
AGTACTGG | -0.141
CCCCCTTA | -0.365
AAACCACG | -0.0205
CACGGTTC | -0.13
ACCCCTAT | 0.324

Sequence | PBM E-score
ATAACAGC | -0.0193
CCGTTATA | 0.103
CAGGGTCA | 0.417
CCAAGCCA | -0.122
CACCGCGG | 0.176
TGTACCAA | 0.0671
CACCCTTA | 0.269
AGATCGCT | -0.204
ACCCTACA | 0.419
CGGTTGAA | 0.221
AACAGATG | -0.00675
ACCCTCAG | 0.325
CAAGGTAC | 0.357
AGAAGTCT | -0.257
GCACCAAC | -0.00297
ACCCTGCC | 0.186
AGAGAAAC | -0.0339
GGTTAACA | 0.32
ATTAGAAA | 0.0663
ATGCAGTG | -0.0561
GAGGGCAA | -0.0412
AACCCTCG | 0.292
CCTAGAGA | -0.0434

Sequence | PBM E-score
CTCGTAAG | 0.215
AAACGTAG | -0.0378
ACAACCCA | 0.286
AAAATAAC | 0.21
CCATACCC | 0.29
CTAGGTAC | 0.115
ACCCTACG | 0.361
AATGACTA | -0.136
CGTTGTTA | 0.102
AGGATCTG | -0.242
ACCCTGCA | 0.394
CTTGACCA | 0.147
GTGCACGA | 0.0644
ACGGTACC | 0.399
ACCGATAC | 0.0986
CCCAAGGG | 0.326
AGGTCGTC | 0.0799
ACGTTATC | -0.101
AGTAGTCA | -0.276
GATACTCA | -0.029
ATGACCCA | 0.397
AGATTGAA | -0.0374
ACCCTACC | 0.364

Sequence | PBM E-score
CAGTACTA | 0.164
AACCTTGC | 0.305
CGGTCACC | 0.276
CCTCAATA | 0.0804
CCCTACAA | 0.33
CAGGGTAA | 0.354
ATGGAGCC | -0.222
GTGACCCA | 0.389
CCCTAAGC | -0.159
ACCTTGAC | 0.266
CACCTTAG | 0.245
GTCTGGTA | 0.146
CCCCTATA | -0.102
ACCACCCA | 0.252
CATAGATG | -0.173
AAGTACGC | -0.152
AAGGTAGC | 0.307
GGGGTGAC | 0.337
AGATAGGG | -0.0822
CGTTAGTA | 0.0365
AGAGGGTC | 0.213
GGTTATAA | 0.471
ACCCTTCA | 0.341

Sequence | PBM E-score
AGGTGACG | 0.182
CCCAATTC | 0.157
CTGAGGTA | 0.275
AAAGGGTC | 0.363
CCCCTGTA | 0.02
AGTGCCCC | -0.156
CACCAAGA | 0.0172
CACCCGGA | 0.235
AGCTCGAG | -0.0098
ATAAACCA | 0.121
CGGTACCA | 0.303
ACCTTTAA | 0.383
ATTACCAA | 0.18
CCCTACGC | -0.17
CCCCTCGA | 0.169
GCGTGACA | -0.136
AAGCACAA | 0.154
AACCTACA | 0.264
CTACCCCA | 0.139
AGAGGCCG | -0.144
